Hits are enriched below; roughly 3.5% of the tested compounds scored in any of these assays.
MITF primary = blocks human microphthalmia-associated transcription factor; O75030; AlphaScreen MITF homodimerization, bead proximity signal; inhibition, % at 2.6 µM; hit rate 0.91% among 650,000; AID 1259374; in the data active = inhibition above about 50%;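 note: 0% = vehicle wells with protein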
GPR151 activ = activators of human GPR151; AID 1508602; hit rate 1% among 650,000; Q8TDV0; PathHunter beta-arrestin GPR151 cells, luminescence; activation, % at 11.2 µM; in the data active = activation above about 4.9%;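 note: 0% = median of compound wells and 100% = cells with positive control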
Target sequence (Q8TDV0 whole entry, looked up): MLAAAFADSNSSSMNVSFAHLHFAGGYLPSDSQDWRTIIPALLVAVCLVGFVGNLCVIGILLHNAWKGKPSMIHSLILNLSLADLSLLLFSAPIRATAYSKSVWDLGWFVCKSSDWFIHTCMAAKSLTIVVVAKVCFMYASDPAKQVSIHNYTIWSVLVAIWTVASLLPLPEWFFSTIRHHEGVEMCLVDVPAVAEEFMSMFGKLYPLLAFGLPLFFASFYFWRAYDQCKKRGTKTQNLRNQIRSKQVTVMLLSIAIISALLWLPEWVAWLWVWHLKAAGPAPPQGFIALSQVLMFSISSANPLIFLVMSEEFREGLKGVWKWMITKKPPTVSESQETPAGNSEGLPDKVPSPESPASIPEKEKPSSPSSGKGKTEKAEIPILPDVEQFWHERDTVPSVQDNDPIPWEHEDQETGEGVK
TEAD-YAP block = TEAD-YAP interaction inhibition | hit rate 1.4% among 640,000 | HEK-TIYL cells, TEAD-Gal4/YAP UAS-luciferase luminescence | AID 1259422 | inhibition, % at 9.12 µM; in the data active = inhibition above about 32%;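 note: 0% = median of test compound wells and 100% = reference inhibitor wells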
FBW7 act = human FBW7 E3 ligase activation, primary screen | Q969H0 | AlphaScreen FBW7–phospho-cyclin E peptide binding, activator screen | normalized activity (activation), % at 26.1 µM | hit rate 0.13% among 650,000; in the data active = normalized activity above about 1.9%;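 note: purified mutant Fbw7 with reduced substrate affinity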
* marks the source's active call; other numbers are inactive results; . = not tested or not shown.

SMILES | MITF primary | GPR151 activ | TEAD-YAP block | FBW7 act
COc1ccc(CCNc2nc(-c3ccc(C(=O)NC4CC4)cc3)nc3c2ncn3CCN2CCCC2=O)cc1 | 6 | 2 | 39* | 0
COc1cc(SC)ccc1C(=O)N1CCN(c2ccccc2OC)CC1 | 18 | 0 | 56* | 1
Cc1csc(NC2OC(=O)c3ccccc32)n1 (centres undefined) | 17 | 0 | -6 | 0
C(=Nc1cnc2ccccc2c1)c1ccc2c(c1)OCO2 | 17 | 3 | -1 | 0
O=C(N/N=C/c1cc(Cl)ccc1O)c1cccs1 | 40 | 0 | 55* | -1
COc1ccccc1NC(=O)c1oc2ccc3c(c2c1C)C(=O)CC(C)(C)O3 | -7 | 0 | 33* | 0
CCc1csc2ncc(C(=O)NCCO)c(=O)n12 | 17 | 1 | 2 | 0
COc1ccc(-c2nccc(Nc3cc(OC)c(OC)c(OC)c3)n2)cc1 | 0 | 2 | 60* | 0
O=C(Nc1cnc2ccccc2c1)c1ccc(Cl)cc1Cl | 10 | -4 | 66* | 0
COc1cccc(-n2nc(C(=O)NCCc3ccc(OC)c(OC)c3)c3ccccc3c2=O)c1 | 10 | 1 | 36* | 0
CC(=O)Oc1cccc2ccc(/C=C/c3ccc4c(c3)OCO4)nc12 | 14 | -8 | 78* | 0
Nc1ncnc(N/N=C/c2ccc(C3=CCCC3)s2)c1[N+](=O)[O-] | 22 | -8 | 60* | -1
O=C(N/C(=C/c1ccc(Cl)cc1)C(=O)N1CCOCC1)c1ccccc1 | -2 | 2 | 3 | 0
O=[N+]([O-])c1cccnc1N/N=C/c1ccccc1O | 14 | -2 | 47* | 0
O=c1cc(-c2ccc(O)cc2)oc2c(C3O[C@H](CO)[C@@H](O)[C@H](O)[C@H]3O)c(O)cc(O)c12 (some centres undefined) | 32 | -1 | -8 | 0
Nc1ccc(S(=O)(=O)NNC(=O)C(=O)NNc2ccccn2)cc1 | 44 | -1 | -4 | 0
O=C1NC(=S)N(c2ccc(F)cc2)C(=O)/C1=C\c1ccc2c(c1)OCCO2 | 71* | 1 | 9 | 0
Cc1ccc(C2CC(=O)C=C(NCCc3ccccc3)C2)cc1 (centres undefined) | 14 | 0 | -7 | 0
CSc1nnc(NC(=O)c2ccccc2Cl)s1 | 22 | -11 | 39* | 0
COc1cc2cc(C#N)c(SCC(=O)NCc3cccs3)nc2cc1OC | -8 | -1 | -2 | 0
COc1ccc(-n2nc3c(c2NC(=O)/C=C\c2ccc(OC)c(OC)c2)CSC3)cc1 | 0 | 0 | -8 | 0
CC(C)(C)c1ccc(C(=O)Nc2ccc(S(=O)(=O)N3CCCCC3c3cccnc3)cc2)cc1 (centres undefined) | -8 | -1 | 43* | 0
CN(C)c1ccc(/C=C2\Oc3c(ccc(O)c3O)C2=O)cc1 | 55* | 1 | 1 | 0
O=C(Nc1ccc2c(c1)OC(F)(F)O2)c1cc([N+](=O)[O-])ccc1Cl | 5 | 0 | 68* | 0
Cc1nn(C)c(C)c1-c1cc(Nc2ccc(Oc3ccccc3)cc2)nc(N)n1 | 40 | -1 | 54* | 0
SMILES | MITF primary | GPR151 activ | TEAD-YAP block | FBW7 act
O=C(CSc1nnc(-c2ccccc2)o1)c1ccc(F)cc1 | -1 | -1 | -4 | 0
Cc1c(/C=N/Nc2cccc3cccnc23)c(=O)n(-c2ccccc2)n1C | 19 | -5 | 88* | 0
O=C(c1nc2ccccc2s1)C1CCN(C(=O)Cn2cnc3ccccc3c2=O)CC1 | 5 | 0 | -2 | 0
CCOC(=O)c1ccc(N2C(=O)C(=O)/C(=C(/O)c3ccc(OC)cc3)C2c2ccc(C)cc2)cc1 (centres undefined) | -4 | -1 | 3 | 0
O=C(Nc1ccc2sccc2c1)c1cccs1 | 7 | -4 | -53 | 0
CCCCC[C@H](O)/C=C/[C@H]1C=CC(=O)[C@@H]1CCCCCCC(=O)O | -12 | 3 | . | .
COC(=O)c1c(NC(=O)/C=C/C(=O)O)sc(C)c1-c1cc(C)ccc1C | 2 | 0 | 42* | 0
COCCNC(=O)c1cc(-c2cccc(O)c2)on1 | -22 | -1 | -7 | 0
COc1ccc(-c2nnc3n2N=C(c2ccc(C)cc2)CS3)cc1 | 1 | 0 | 52* | 0
COc1cccc2cc(S(=O)(=O)c3ccc(F)cc3)c(=O)oc12 | 6 | -1 | -3 | 0
CCOC(=O)c1c(OC(C)=O)c2ccccc2[nH]c1=O | -17 | 0 | -1 | 0
Cc1cc2nc3c(=O)[nH]c(=O)[nH]c3nc2cc1N | -1 | 0 | 8 | 0
CCOC1=NN(c2ccc([N+](=O)[O-])cc2)C(=O)/C1=C\c1cccc(OC)c1 | 8 | -1 | -10 | 0
